From the supplement of paper PMC9477273

The compounds below were run on DRIVER-selected RNA biosensor (aptazyme) pool (assay: maximum fold change of ribozyme cleavage across biosensor pool versus no-compound control; higher = stronger biosensor response (ligand inhibits cleavage)). Conditions: 10 µM.
Procedure, shortened: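 Fold change of cleavage, the ratio of cleaved:uncleaved read fractions versus a no-compound condition corrected with reference sequences, is given as the maximum over all biosensors. It was measured by CleaveSeq on a pool of 1,730 array-resynthesized ribozyme biosensors transcribed by T7 with 9 mM rNTPs for 15–30 min at 37°C in the presence of one compound at 10 µM final, added from a 10x DMSO stock. After reverse transcription at 50°C, cleaved and uncleaved products were PCR-barcoded and counted by Illumina sequencing.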

SMILES | maximum fold change
Cc1cc(C)c2c(-n3cccc3)c(C(=O)NCc3ccc4c(c3)OCO4)sc2n1 | 5.23
N=C1NC(=O)/C(=C/c2cc(Br)ccc2OCc2ccccc2)S1 | 4.89
COc1ccc(OC)c(C2C3=C(CC(C)(C)CC3=O)OC3=C2C(=O)CC(C)(C)C3)c1 | 2.36
Brc1ccc(/C=N/c2nc3ccccc3n2CCN2CCCCC2)cc1 | 2.07
COc1ccc(S(=O)(=O)Nc2cccnc2)cc1 | 2.43
COc1cc(OC)c(OC)cc1/C=C1N=C(c2ccco2)OC1=O | 2.19
CCCCC(C(=O)N1CCCCC1)N1C(=O)c2ccccc2C1=O (configuration not stated) | 1.93
CCOc1ccc(CCNC2=NS(=O)(=O)C(c3ccc(C)cc3)=C2C)cc1OCC | 3.71
COc1ccc(S(=O)Cc2ccc(C(=O)NC3CC3)o2)cc1 (configuration not stated) | 2.4
O=C1C2CC=C(Cl)CC2C(=O)N1CCO (configuration not stated) | 3.4
CCOC(=O)/C(=CC=CN1CCOCC1)/C(=O)C | 1.94
COc1ccc(CN2CCN(Cc3csc(C)c3C)CC2)c(OC)c1OC | 2.47
